# Laboratory results published in the supplement of paper PMC8728848.
# This is one part of a sample in which the strongest signals are shown more often than they occur.
# Columns and labels:
# Assay in all cases: glycan array binding signal (z-score within array); higher = stronger binding
# Conditions in all cases: glycan notation: IUPAC condensed, linker removed
# [1] = molecular target: Fuc(a1-2)Gal(b1-3)GalNAc(b1-3)Gal(a1-4)Gal(b1-4)Glc
# Procedure, shortened: (§1)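 Glycan array data were curated from 3228 arrays in the Consortium for Functional Glycomics database and kept only where the protein sequence was available. Glycan names were converted to IUPAC-condensed notation, and columns mapping to the same glycan were averaged. The binding signal is a within-array Z-score, averaged across arrays of the same protein sequence at different concentrations or buffers and across linkers. Negative Z-scores can be read as non-binding.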
# [2] = molecular target: Fuc(a1-2)Gal(b1-3)GlcNAc(b1-3)GalNAc
# Procedure, shortened: as §1
# [3] = molecular target: Fuc(a1-2)Gal(b1-3)[Fuc(a1-4)]GlcNAc(b1-2)Man(a1-3)[Fuc(a1-2)Gal(b1-3)[Fuc(a1-4)]GlcNAc(b1-2)Man(a1-6)]Man(b1-4)GlcNAc(b1-4)[Fuc(a1-6)]GlcNAc(b1-4)[Fuc(a1-6)]GlcNAc
# Procedure, shortened: as §1
# [4] = molecular target: Fuc(a1-2)Gal(b1-4)[Fuc(a1-3)]GlcNAc(b1-2)Man(a1-3)[Fuc(a1-2)Gal(b1-4)[Fuc(a1-3)]GlcNAc(b1-2)Man(a1-6)]Man(b1-4)GlcNAc(b1-4)[Fuc(a1-6)]GlcNAc
# Procedure, shortened: as §1
# [5] = molecular target: Fuc(a1-2)[Gal(a1-4)]Gal(b1-4)GlcNAc
# Procedure, shortened: as §1
# [6] = molecular target: Fuc(a1-3)[Gal3S(b1-4)]GlcNAc
# Procedure, shortened: as §1
# Fuc(a1-4)GlcNAc = molecular target: Fuc(a1-4)GlcNAc
# Procedure, shortened: as §1
# [7] = molecular target: Gal(a1-3)Gal(b1-4)[Fuc(a1-3)]GlcNAc
# Procedure, shortened: as §1
# Gal(a1-4)GlcNAc = molecular target: Gal(a1-4)GlcNAc
# Procedure, shortened: as §1
# Gal(b1-3)Gal = molecular target: Gal(b1-3)Gal
# Procedure, shortened: as §1
# Gal(b1-3)GlcNAc(b1-2)Man = molecular target: Gal(b1-3)GlcNAc(b1-2)Man
# Procedure, shortened: as §1
# [8] = molecular target: Gal(b1-3)GlcNAc(b1-3)Gal(b1-4)[Fuc(a1-3)]GlcNAc
# Procedure, shortened: as §1
# [9] = molecular target: Gal(b1-3)GlcNAc(b1-3)Gal(b1-4)[Fuc(a1-3)]GlcNAc(b1-6)[Gal(b1-3)GlcNAc(b1-3)]Gal(b1-4)Glc
# Procedure, shortened: as §1
# Gal(b1-4)Glc = molecular target: Gal(b1-4)Glc
# Procedure, shortened: as §1
# [10] = molecular target: Gal(b1-4)GlcNAc(b1-3)Gal(b1-4)GlcNAc(b1-3)GalNAc
# Procedure, shortened: as §1
# [11] = molecular target: Gal(b1-4)GlcNAc(b1-3)GalNAc
# Procedure, shortened: as §1
# Gal3S(b1-4)GlcNAc = molecular target: Gal3S(b1-4)GlcNAc
# Procedure, shortened: as §1
# [12] = molecular target: Gal3S(b1-4)[Fuc(a1-3)]GlcNAc
# Procedure, shortened: as §1
# GalNAc(a1-3)Gal = molecular target: GalNAc(a1-3)Gal
# Procedure, shortened: as §1
# GalNAc(b1-3)GalNAc = molecular target: GalNAc(b1-3)GalNAc
# Procedure, shortened: as §1
# GalNAc(b1-3)GlcNAc = molecular target: GalNAc(b1-3)GlcNAc
# Procedure, shortened: as §1
# [13] = molecular target: GalNAc3S(b1-4)[Fuc(a1-3)]GlcNAc
# Procedure, shortened: as §1
# [14] = molecular target: GlcNAc(a1-4)Gal(b1-3)GlcNAc
# Procedure, shortened: as §1
# [15] = molecular target: GlcNAc(b1-3)Gal(b1-3)GalNAc
# Procedure, shortened: as §1
# GlcNAc(b1-3)Gal(b1-4)Glc = molecular target: GlcNAc(b1-3)Gal(b1-4)Glc
# Procedure, shortened: as §1
# [16] = molecular target: GlcNAc(b1-3)Gal(b1-4)GlcNAc(b1-2)Man(a1-3)[GlcNAc(b1-3)Gal(b1-4)GlcNAc(b1-2)Man(a1-6)]Man(b1-4)GlcNAc(b1-4)[Fuc(a1-6)]GlcNAc
# Procedure, shortened: as §1
# [17] = molecular target: GlcNAc(b1-3)Gal(b1-4)GlcNAc(b1-3)Gal(b1-4)GlcNAc(b1-2)Man(a1-3)[GlcNAc(b1-3)Gal(b1-4)GlcNAc(b1-3)Gal(b1-4)GlcNAc(b1-2)Man(a1-6)]Man(b1-4)GlcNAc(b1-4)[Fuc(a1-6)]GlcNAc
# Procedure, shortened: as §1
# [18] = molecular target: GlcNAc(b1-3)Gal(b1-4)GlcNAc(b1-3)Gal(b1-4)GlcNAc(b1-2)[GlcNAc(b1-3)Gal(b1-4)GlcNAc(b1-3)Gal(b1-4)GlcNAc(b1-6)]Man(a1-6)[GlcNAc(b1-3)Gal(b1-4)GlcNAc(b1-3)Gal(b1-4)GlcNAc(b1-2)Man(a1-3)]Man(b1-4)GlcNAc(b1-4)[Fuc(a1-6)]GlcNAc
# Procedure, shortened: as §1
# [19] = molecular target: GlcNAc(b1-3)Gal(b1-4)GlcNAc(b1-3)Gal(b1-4)GlcNAc(b1-3)Gal(b1-4)GlcNAc(b1-2)Man(a1-3)[GlcNAc(b1-3)Gal(b1-4)GlcNAc(b1-3)Gal(b1-4)GlcNAc(b1-3)Gal(b1-4)GlcNAc(b1-2)Man(a1-6)]Man(b1-4)GlcNAc(b1-4)[Fuc(a1-6)]GlcNAc
# Procedure, shortened: as §1
# [20] = molecular target: GlcNAc(b1-3)Gal(b1-4)GlcNAc(b1-3)Gal(b1-4)GlcNAc(b1-3)Gal(b1-4)GlcNAc(b1-2)[GlcNAc(b1-3)Gal(b1-4)GlcNAc(b1-3)Gal(b1-4)GlcNAc(b1-3)Gal(b1-4)GlcNAc(b1-6)]Man(a1-6)[GlcNAc(b1-3)Gal(b1-4)GlcNAc(b1-3)Gal(b1-4)GlcNAc(b1-3)Gal(b1-4)GlcNAc(b1-2)Man(a1-3)]Man(b1-4)GlcNAc(b1-4)[Fuc(a1-6)]GlcNAc
# Procedure, shortened: as §1
# GlcNAc(b1-3)GalNAc = molecular target: GlcNAc(b1-3)GalNAc
# Procedure, shortened: as §1
# [21] = molecular target: GlcNAc(b1-4)[GlcNAc(b1-6)]GalNAc
# Procedure, shortened: as §1
# GlcNAc(b1-6)GalNAc = molecular target: GlcNAc(b1-6)GalNAc
# Procedure, shortened: as §1
# [22] = molecular target: Man(a1-2)Man(a1-3)[Man(a1-2)Man(a1-6)]Man(a1-6)[Man(a1-2)Man(a1-2)Man(a1-3)]Man
# Procedure, shortened: as §1
# [23] = molecular target: Man(a1-2)Man(a1-6)[Man(a1-3)]Man(a1-6)[Man(a1-2)Man(a1-2)Man(a1-3)]Man(b1-4)GlcNAc(b1-4)GlcNAc
# Procedure, shortened: as §1
# [24] = molecular target: Man(a1-3)[Man(a1-6)]Man(a1-6)[Man(a1-3)]Man(b1-4)GlcNAc(b1-4)GlcNAc
# Procedure, shortened: as §1
# [25] = molecular target: Man(a1-3)[Man(a1-6)]Man(b1-4)GlcNAc(b1-4)GlcNAc
# Procedure, shortened: as §1
# [26] = molecular target: Neu5Ac(a2-3)Gal(b1-3)GlcNAc
# Procedure, shortened: as §1
# [27] = molecular target: Neu5Ac(a2-3)Gal(b1-3)GlcNAc(b1-2)[Neu5Ac(a2-3)Gal(b1-3)GlcNAc(b1-4)]Man(a1-6)[Neu5Ac(a2-3)Gal(b1-3)GlcNAc(b1-2)Man(a1-3)]Man(b1-4)GlcNAc(b1-4)GlcNAc
# Procedure, shortened: as §1
# [28] = molecular target: Neu5Ac(a2-3)Gal(b1-4)GlcNAc(b1-2)Man
# Procedure, shortened: as §1
# [29] = molecular target: Neu5Ac(a2-3)Gal(b1-4)GlcNAc(b1-2)Man(a1-3)[Neu5Ac(a2-6)Gal(b1-4)GlcNAc(b1-2)Man(a1-6)]Man(b1-4)GlcNAc(b1-4)GlcNAc
# Procedure, shortened: as §1
# [30] = molecular target: Neu5Ac(a2-3)Gal(b1-4)GlcNAc(b1-3)Gal(b1-4)GlcNAc(b1-6)[Gal(b1-3)]GalNAc
# Procedure, shortened: as §1
# [31] = molecular target: Neu5Ac(a2-3)Gal(b1-4)GlcNAc(b1-6)[Neu5Ac(a2-3)Gal(b1-3)]GalNAc
# Procedure, shortened: as §1
# [32] = molecular target: Neu5Ac(a2-3)Gal6S(b1-4)[Fuc(a1-3)]GlcNAc
# Procedure, shortened: as §1
# [33] = molecular target: Neu5Ac(a2-6)Gal(b1-4)GlcNAc
# Procedure, shortened: as §1
# [34] = molecular target: Neu5Ac(a2-6)Gal(b1-4)GlcNAc(b1-2)Man(a1-3)[Man(a1-6)]Man(b1-4)GlcNAc(b1-4)GlcNAc
# Procedure, shortened: as §1
# [35] = molecular target: Neu5Ac(a2-6)Gal(b1-4)GlcNAc(b1-2)Man(a1-3)[Neu5Ac(a2-3)Gal(b1-4)GlcNAc(b1-2)Man(a1-6)]Man(b1-4)GlcNAc(b1-4)GlcNAc
# Procedure, shortened: as §1
# [36] = molecular target: Neu5Ac(a2-8)Neu5Ac(a2-3)Gal(b1-3)GalNAc(b1-4)[Neu5Ac(a2-8)Neu5Ac(a2-3)]Gal(b1-4)Glc
# Procedure, shortened: as §1
# [37] = molecular target: Neu5Gc(a2-3)Gal(b1-3)[Fuc(a1-4)]GlcNAc
# Procedure, shortened: as §1
# [38] = molecular target: Neu5Gc(a2-3)Gal(b1-4)GlcNAc
# Procedure, shortened: as §1
# [39] = molecular target: Neu5Gc(a2-3)Gal(b1-4)[Fuc(a1-3)]GlcNAc
# Procedure, shortened: as §1
binder,measurement,setting,value
"LysMD3 (Homo sapiens), Q7Z3D4 (protein) MAGRHQNRSFPLPGVQSSGQVHAFGNCSDSDILEEDAEVYELRSRGKEKVRRSTSRDRLDDIIVLTKDIQEGDTLNAIALQYCCTVADIKRVNNLISDQDFFALRSIKIPVKKFSSLTETLCPPKGRQTSRHSSVQYSSEQQEILPANDSLAYSDSAGSFLKEVDRDIEQIVKCTDNKRENLNEVVSALTAQQMRFEPDNKNTQRKDPYYGADWGIG",glycan array binding signal (z-score),[1],0.086
same,glycan array binding signal (z-score),[2],0.587
same,glycan array binding signal (z-score),[3],0.341
same,glycan array binding signal (z-score),[4],1.97
same,glycan array binding signal (z-score),[5],2.84
same,glycan array binding signal (z-score),[6],-0.081
same,glycan array binding signal (z-score),Fuc(a1-4)GlcNAc,0.681
same,glycan array binding signal (z-score),[7],0.873
same,glycan array binding signal (z-score),Gal(a1-4)GlcNAc,0.113
same,glycan array binding signal (z-score),Gal(b1-3)Gal,0.706
same,glycan array binding signal (z-score),Gal(b1-3)GlcNAc(b1-2)Man,1.23
same,glycan array binding signal (z-score),[8],2.15
same,glycan array binding signal (z-score),[9],-0.547
same,glycan array binding signal (z-score),Gal(b1-4)Glc,-0.555
same,glycan array binding signal (z-score),[10],-0.073
same,glycan array binding signal (z-score),[11],0.375
same,glycan array binding signal (z-score),Gal3S(b1-4)GlcNAc,-0.699
same,glycan array binding signal (z-score),[12],0.294
same,glycan array binding signal (z-score),GalNAc(a1-3)Gal,0.335
same,glycan array binding signal (z-score),GalNAc(b1-3)GalNAc,1.67
same,glycan array binding signal (z-score),GalNAc(b1-3)GlcNAc,1.85
same,glycan array binding signal (z-score),[13],-0.424
same,glycan array binding signal (z-score),[14],0.45
same,glycan array binding signal (z-score),[15],1.5
same,glycan array binding signal (z-score),GlcNAc(b1-3)Gal(b1-4)Glc,0.983
same,glycan array binding signal (z-score),[16],1.83
same,glycan array binding signal (z-score),[17],1.8
same,glycan array binding signal (z-score),[18],1.87
same,glycan array binding signal (z-score),[19],1.68
same,glycan array binding signal (z-score),[20],2.41
same,glycan array binding signal (z-score),GlcNAc(b1-3)GalNAc,-0.639
same,glycan array binding signal (z-score),[21],0.46
same,glycan array binding signal (z-score),GlcNAc(b1-6)GalNAc,0.427
same,glycan array binding signal (z-score),[22],0.422
same,glycan array binding signal (z-score),[23],-0.445
same,glycan array binding signal (z-score),[24],-0.113
same,glycan array binding signal (z-score),[25],-0.343
same,glycan array binding signal (z-score),[26],-0.413
same,glycan array binding signal (z-score),[27],-0.094
same,glycan array binding signal (z-score),[28],-0.604
same,glycan array binding signal (z-score),[29],0.582
same,glycan array binding signal (z-score),[30],-0.924
same,glycan array binding signal (z-score),[31],-0.226
same,glycan array binding signal (z-score),[32],-0.291
same,glycan array binding signal (z-score),[33],-0.353
same,glycan array binding signal (z-score),[34],-1.15
same,glycan array binding signal (z-score),[35],-0.438
same,glycan array binding signal (z-score),[36],1.66
same,glycan array binding signal (z-score),[37],-0.44
same,glycan array binding signal (z-score),[38],-0.032
same,glycan array binding signal (z-score),[39],-0.174
